Assay outcomes: PubChem, several laboratories
ARNT-TACC3 inh = disrupts binding between human ARNT and TACC3 | AID 623870 | Q9Y6A5 | 0.66% of 390,000 active | inhibition, % at 9.99 µM | AlphaScreen His-ARNT PAS-B/GST-TACC3 binding, luminescence; TACC3 fragment carries E629A point mutation;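 active = mean inhibition of replicates at least 50% and at least half of replicates each reaching 50%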;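 also: 0% = complete ARNT plus TACC3 wells and 100% = ARNT alone without TACC3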
aDG glyco act = alpha-DG glycosylation activation. Pro5-aDG cells, alpha-DG glycosylation AlphaScreen (IIH6); 0% Pro5, 100% B10-LARGE cell signal. activation, % at 10 µM. 0.22% of 360,000 active. AID 624168;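 active = activation of at least 8% versus controls, or a plate z-score of at least 8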;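 also: Pro5 are CHO cells carrying HIG-tagged alpha-DG that lacks glycosylation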
Vif inh = blocks HIV Vif function; AID 602346; HEK293T cells, Vif self-association by quenched fluorescence, imaging, 24 h; inhibition, % at 7.49 µM; 0.35% of 340,000 active; in the data active = inhibition above about 50%, passing the limit was not always enough
Glyco luc inh = blocks N-linked glycosylation in D54 reporter cells; 0.23% of 360,000 active; D54 ERlucT glycosylation luciferase reporter, 24 h; percent of 100 nM tunicamycin response; reporter increase, % at 12.5 µM;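 active = mean luciferase reporter signal, scaled so untreated is 0 and the glycosylation-blocking control 100, at or above a set limit in every replicate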;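 also: luciferase carries N-glycosylation sites so blocking glycosylation raises the light; 0% = median of neutral control wells and 100% = median of 100 nM tunicamycin wells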
H9c2 protect = myocardial damage modulation in H9c2 cells; H9c2 cardiomyocytes, H2O2 injury protection, ATPLite, 2 h; protection from H2O2 cell death, % at 20 µM; 0.63% of 360,000 active; AID 588492;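 active = compounds giving at least 50% protection of heart cells from peroxide-induced death in the single-dose screen, raw or plate-pattern-corrected value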;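 also: 0% = DMSO wells with peroxide and 100% = DMSO wells without peroxide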
AlphaScreen ctr = AlphaScreen artifact in ARNT/TACC3 counter-screen | shares compounds with ARNT-TACC3 inh | His-ARNT PASB-GST AlphaScreen artifact counter-screen, luminescence | AC50, µM (doses to about 68 µM), without a hit: at the top dose activity change, negative = signal decrease | 50% of 1,200 active | AID 651705;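 active = every separate test run was called active for a drop in luminescence, with AC50 within twice the top valid dose, actives reach about 71 µM in these data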
Numbers without * were called inactive; . = no result given; [ ] = dose if it differs, or a comment. The list is not random: actives were taken first. Their share in the collection is about 1.7%.

SMILES	ARNT-TACC3 inh	aDG glyco act	Vif inh	Glyco luc inh	H9c2 protect	AlphaScreen ctr
O=c1[nH][nH]c(=O)c2nc(Nc3ccccc3)ncc12	69*	0	7	2	-3	-17%
NC1=NN=C(N2N=C(c3ccco3)CC2(O)C(F)(F)F)n2ncnc2C1 (configuration not stated)	73*	0	0	0	-6	-22%
Cc1cccnc1Nc1nc(-c2ccccn2)cs1	69*	-1	-12	-14	-1	5.3µM*
COc1ccc(N/C=C/C(=O)c2ccc(OC)c(OC)c2)cc1	-1	0	1	3	-5	.
O=C(N/N=C/c1sc2ccccc2c1O)c1cccc2ccccc12	55*	1	.	-11	48	69µM*
O=C(O)C1CCN(c2nc(-c3ccccc3)nc3c2oc2ccccc23)CC1	-1	0	-16	3	0	.
CO[C@H]1CN(C)C(=O)c2ccc(NC(=O)NC(C)C)cc2OC[C@@H](C)N(CC2CC2)C[C@H]1C	-19	.	.	.	.	.
O=C(N[C@H]1CC[C@@H](CCn2cc(-c3ccccn3)nn2)O[C@H]1CO)c1cccnc1	69*	.	.	.	.	26µM*
CCCC#Cc1cnc2c(c1)C(=O)N([C@H](C)CO)C[C@@H](C)[C@H](CN(C)C(=O)Cc1cccnc1)O2	3	.	.	.	.	.
COc1cccc(CNC(=O)CSc2ccc(-c3ccccn3)nn2)c1	66*	0	-2	1	2	61µM*
C[C@@H]1CN([C@H](C)CO)C(=O)c2cc(NC(=O)Nc3ccc(F)cc3)ccc2O[C@@H](C)CCCCO[C@@H]1CN(C)S(=O)(=O)c1ccc(Cl)cc1	13	.	.	.	.	.
COc1ccc(S(=O)(=O)N(C)C[C@H]2Oc3ccc(NC(=O)Nc4ccc(F)cc4)cc3CC(=O)N([C@H](C)CO)C[C@H]2C)cc1	9	.	.	.	.	.
O=C(N[C@H]1CC[C@@H](CCn2cc(-c3ccccn3)nn2)O[C@H]1CO)c1ccc(F)cc1	60*	.	.	.	.	43µM*
CCOc1cc2c(C#N)c(N3CCOCC3)nc(N)c2c(N)n1	30*	0	7	-1	22	-4%
COc1ccccc1/C=N/n1c(N)c(C(=O)NC2CCCCC2)c2nc3ccccc3nc21	-13	1	-9	1	5	.
C[C@@H]1CCCCO[C@H](CN(C)C(=O)C2CCCCC2)[C@@H](C)CN([C@H](C)CO)C(=O)c2cc(NC(=O)c3ccncc3)ccc2O1	1	.	.	.	.	.
COc1cc(/C=C2\S/C(=N/S(=O)(=O)c3ccccc3)NC2=O)c([N+](=O)[O-])cc1OC	9.7*	0	-4	0	18	-25%
CCCCOc1ccc(C(=O)Nc2cc(C)c(OCC(=O)N3CCOCC3)c(C)c2)cc1	1	1	-7	-1	-11	.
CCC(=O)NC(C)c1cc(Cl)c2cccnc2c1O (configuration not stated)	61*	0	-10	-3	34	43µM*
O=C(COC(=O)c1ccc([N+](=O)[O-])o1)NCc1ccccc1	20*	0	-2	0	16	-8%
COCC(=O)N1CC[C@H]2[C@H](CO)Nc3ccc(-c4cccc(C#N)c4)cc3[C@H]21	-2	.	.	.	.	.
CNc1nc(C(=O)O)nc(N2CCOCC2)n1	56*	0	-4	1	10	-31%
COc1ccccc1NC(=O)N[C@H]1CC[C@H](CCNS(=O)(=O)c2ccccc2)O[C@H]1CO	0	.	.	.	.	.
CCOc1ccc(N(CC(=O)Nc2ccc(OC)cc2OC)S(=O)(=O)c2c(C)[nH]c(=O)[nH]c2=O)cc1	58*	0	1	0	-4	10µM*
Cn1cnc(S(=O)(=O)N2CC[C@H]3[C@H](CO)Nc4ccc(-c5ccccc5)cc4[C@H]32)c1	4	.	.	.	.	.
C[C@H](CO)N1C[C@H](C)[C@@H](CN(C)S(C)(=O)=O)Oc2ccc(NC(=O)CCCCCC(=O)Nc3ccccc3N)cc2CC1=O	6	.	.	.	.	.
O=S(=O)(N[C@H]1CC[C@@H](CCn2cc(-c3ccccn3)nn2)O[C@H]1CO)c1cccc(Cl)c1	70*	.	.	.	.	32µM*
Cc1nc2ccccc2n1CC(=O)c1ccc(O)c(O)c1	57*	0	-5	1	12	1%
